Data on 18 molecules can be found in ChEMBL document CHEMBL1961873, “Compounds: GSK PKIS; Assays: Nanosyn kinase panel” (2012).
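Further: reported as mean inhibition of EPHB2, from the GSK PKIS dataset.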

In the assay the target is T1, Ephrin type-B receptor 2 (Homo sapiens) (UniProt P29323).
T1 sequence (whole entry): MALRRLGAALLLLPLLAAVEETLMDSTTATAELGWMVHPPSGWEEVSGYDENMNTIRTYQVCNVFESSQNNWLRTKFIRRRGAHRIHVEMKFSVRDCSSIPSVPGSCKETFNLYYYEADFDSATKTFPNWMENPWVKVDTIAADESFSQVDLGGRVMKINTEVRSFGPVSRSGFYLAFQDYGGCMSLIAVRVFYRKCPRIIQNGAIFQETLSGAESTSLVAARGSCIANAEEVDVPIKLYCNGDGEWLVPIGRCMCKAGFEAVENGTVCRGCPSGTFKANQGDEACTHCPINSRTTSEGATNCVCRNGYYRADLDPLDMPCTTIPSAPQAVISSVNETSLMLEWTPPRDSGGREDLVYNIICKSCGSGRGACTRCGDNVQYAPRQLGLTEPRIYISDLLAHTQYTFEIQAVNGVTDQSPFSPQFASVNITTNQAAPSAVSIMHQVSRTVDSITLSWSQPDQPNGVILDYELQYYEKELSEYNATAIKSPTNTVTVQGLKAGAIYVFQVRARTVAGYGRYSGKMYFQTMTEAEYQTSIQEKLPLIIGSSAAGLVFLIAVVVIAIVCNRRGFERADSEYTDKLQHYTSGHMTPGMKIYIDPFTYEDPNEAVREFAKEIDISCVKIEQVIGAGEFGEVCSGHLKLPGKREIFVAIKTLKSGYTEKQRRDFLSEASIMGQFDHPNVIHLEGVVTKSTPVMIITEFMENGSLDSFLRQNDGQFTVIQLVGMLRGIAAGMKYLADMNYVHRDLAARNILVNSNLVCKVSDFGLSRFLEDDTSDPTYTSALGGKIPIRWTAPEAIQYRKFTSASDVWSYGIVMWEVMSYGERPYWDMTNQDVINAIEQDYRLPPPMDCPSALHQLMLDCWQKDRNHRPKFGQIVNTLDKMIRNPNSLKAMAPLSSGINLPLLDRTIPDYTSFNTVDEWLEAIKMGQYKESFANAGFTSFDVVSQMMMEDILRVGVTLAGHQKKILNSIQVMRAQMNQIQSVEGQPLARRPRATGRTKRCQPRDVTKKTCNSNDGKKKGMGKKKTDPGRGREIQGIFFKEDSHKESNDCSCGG
Conditions: at 0.1 µM.
For the molecule `COc1ccc(-c2nn3ncccc3c2-c2ccnc(Nc3cccc(C(F)(F)F)c3)n2)cc1`, the inhibition turned out to be 2.91%.

As for `CN(C)C(=O)O[C@@H]1CN[C@@H](C#Cc2cc3ncnc(Nc4ccc(OCc5cccc(F)c5)c(Cl)c4)c3s2)C1`, the inhibition came to 0.71%.

Consider `CC(C)c1ccc2c(c1)NC(=O)/C2=N/Nc1ccc(S(N)(=O)=O)cc1`, for which the inhibition amounted to 0.18%.

As to `NS(=O)(=O)c1ccc(NC=C2C(=O)Nc3ccc4ncsc4c32)cc1`, the inhibition was 4.62%.

With `C[C@@H](Oc1cc(-n2cnc3ccc(OCC4CCN(C)CC4)cc32)sc1C(N)=O)c1ccccc1C(F)(F)F`, the inhibition is -9.54%.

Turning to `CN(C)c1cc2c(Nc3ccc4c(cnn4Cc4ccccc4)c3)ncnc2cn1`, the inhibition is 2.52%.

As to `Cc1ccc(Nc2ccnc(Nc3cccc(C(N)=O)c3)n2)cc1O`, the inhibition came out at 8.62%.

On to `CCS(=O)(=O)c1ccc(OC)c(Nc2nccc(N(C)c3ccc4c(C)n[nH]c4c3)n2)c1`, for which the inhibition is 16.4%.

Regarding `COC(=O)Nc1nc2cc(Oc3ccc(NC(=O)Nc4cccc(Br)c4)cc3)ccc2[nH]1`, the inhibition stood at 56.7%.

`CC(C)c1ccc(Nc2nccc(-c3cnn4ncccc34)n2)cc1`: the inhibition was 7.64%.

In the case of `NS(=O)(=O)c1ccc(N/N=C2\C(=O)Nc3ccc(Cl)cc32)cc1`, the inhibition worked out at 3.99%.

Turning to `COc1cccc(-n2ncc3c(N/N=C/c4ccc(C)cc4)ncnc32)c1`, the inhibition was found to be 6.77%.

On to `CCn1c(-c2nonc2N)nc2ccc(F)cc21`, for which the inhibition amounted to 7.78%.

Take `COc1cc2ncnc(Nc3ccc4c(cnn4Cc4ccccc4)c3)c2cc1OC`: the inhibition was 4.85%.

With `Nc1nccc(C#Cc2cncnc2Nc2ccc(OCc3cccc(F)c3)c(Cl)c2)n1`, the inhibition is 9.67%.

Turning to `Cc1cc(-c2ccccn2)cc(C)c1/C=C/c1cncc(-c2nn[nH]n2)c1`, the inhibition was found to be 5.94%.

Regarding `CS(=O)(=O)Nc1cccc(-c2ccc3c(NC(=O)C4CC4)n[nH]c3c2)c1`, the inhibition is -4.01%.

As for `O=C1Nc2ccc(-c3cccnc3)cc2C1=Cc1cc(Br)c(O)c(Br)c1`, the inhibition stood at 7.83%.
